High-throughput results (PubChem)
Vaccinia mCherry: inhibitors of vaccinia virus infection (mCherry reporter signal) | Vaccinia virus mCherry reporter infection, fluorescence | Potency, µM (top dose mostly 36.5 µM), most hits filed as inhibitors | actives 0.63% (n = 310,000) | AID 720579; calls by dose curve; tested in A549 cells; also: nearly all actives have a fitted effect of over 35% in size
Pf growth 48h: P. falciparum growth inhibition at 48 hours (one generation); Potency, µM (doses to about 28.7 µM), actives largely listed as inhibitors; P. falciparum luciferase growth in erythrocytes, 48 h; actives 5.9% (n = 310,000)
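Luminescence readout; reporter = integrated firefly luciferase in P. falciparum. RBC culture at 2% hematocrit, 0.1% parasitemia final, 37 C/5% CO2; decreased signal taken as growth inhibition.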
VACV Venus inh: inhibitors of vaccinia virus (Venus reporter). Vaccinia virus Venus reporter expression, fluorescence. Potency, µM (doses to about 36.5 µM), actives largely listed as inhibitors. actives 0.46% (n = 330,000); calls by dose curve; tested in A549 cells; also: nearly all actives have a fitted effect of over 30% in size
Pf growth 96h: P. falciparum growth inhibition at 96 hour, primary screen for plastid delayed-death inhibitors | P. falciparum luciferase reporter growth, 96 h | actives 6.9% (n = 320,000) | AID 504834 | Potency, µM (highest dose often 28.7 µM), hits mostly inhibitors
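Two-generation exposure (96 h) targets delayed-death phenotype. Reporter parasites carrying integrated firefly luciferase, in red cells at 2% hematocrit and 0.05% parasitemia final, kept at 37 C, 5% CO2; luminescence loss indicates inhibition.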
HCV inhibitor: inhibitors of hepatitis C virus infection; Potency, µM (doses to about 41.8 µM), hits mostly inhibitors; Huh7.5.1 HCVcc-Cre infection, luciferase reporter, 44 h; actives 3.4% (n = 340,000)
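Compounds are dispensed onto cells plated 4 h earlier at 1,000 per well, with HCVcc-Cre virus (about 0.5 moi) added next. Following 44 h of culture, luminescent signal is measured for 15 sec after 15 min with substrate at room temperature.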
NS1 inh: blocks influenza NS1 protein function | actives 0.4% (n = 270,000) | Potency, µM (highest dose often 46.1 µM); calls by dose curve; also: actives are rising curves; nearly all actives have a fitted effect of over 50% in size
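S. cerevisiae expressing influenza A NS1, grown in glucose, washed, then diluted 1:100 into pH 6.0 -URA galactose medium with 23 nl compound. Growth recovery read as OD600; NS1-free strain serves as control.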
Hits are given with their value. Most compounds without a hit are left out; they make up all but 11% or so of the library. Unless noted, calls follow the shape of the dose curve; as a rule, active = well fitted inhibition curve with a large enough effect; inconclusive = small, poorly fitted or top-dose-only effect, or another doubt; inactive = no such curve, though single readings can be large or run the other way.

What do the screens show for `COc1ccccc1NS(=O)(=O)c1cc(NC(=O)c2ccncc2)ccc1N1CCOCC1`?
Vaccinia mCherry: inactive; Pf growth 48h: inconclusive; VACV Venus inh: inactive; Pf growth 96h: 15µM; HCV inhibitor: inconclusive; NS1 inh: inactive

What do the screens show for `Cc1onc(-c2ccccc2)c1C(=O)Nc1nnc(COc2ccc(Cl)cc2)s1`?
Pf growth 48h: inactive; VACV Venus inh: inactive; Pf growth 96h: inactive; HCV inhibitor: inactive; NS1 inh: inconclusive

What do the screens show for `c1ccc(-c2nc(-n3nc4ccccc4n3)nc3ccccc23)cc1`?
Pf growth 48h: inactive; VACV Venus inh: inactive; Pf growth 96h: inactive; HCV inhibitor: 14µM; NS1 inh: inactive

Results for COC(=O)c1sccc1NC(=S)Nc1cc(C)cc(C)c1 ?
Vaccinia mCherry: inactive; Pf growth 48h: inactive; VACV Venus inh: inactive; Pf growth 96h: 10µM; HCV inhibitor: inactive; NS1 inh: inactive

Results for CSc1ncc(C(=O)Nc2cccc(Cl)c2C)c(C)n1 ?
Vaccinia mCherry: inactive; Pf growth 48h: inactive; VACV Venus inh: inactive; Pf growth 96h: inactive; HCV inhibitor: inactive; NS1 inh: inactive

Results for CCCCn1nc(NC(=O)CC(C)C)c2cc3cc(OC)ccc3nc21 ?
Vaccinia mCherry: inactive; Pf growth 48h: inconclusive; VACV Venus inh: inactive; Pf growth 96h: inconclusive; HCV inhibitor: inconclusive; NS1 inh: inactive

Results for CCCCOC(=O)/C=C\C(=O)NC(N)=O ?
Vaccinia mCherry: inconclusive; Pf growth 48h: inconclusive; VACV Venus inh: inactive; Pf growth 96h: inconclusive; HCV inhibitor: inconclusive; NS1 inh: inactive

Results for COc1ccc(/C=C2/SC(=O)NC2=O)cc1 ?
Pf growth 48h: inactive; Pf growth 96h: 13µM; HCV inhibitor: inactive; NS1 inh: inactive

What do the screens show for `COc1ccc(CCNC(=O)CCn2c(=O)c3cccn3c3cccnc32)c(OC)c1OC`?
Vaccinia mCherry: inactive; VACV Venus inh: inactive

What do the screens show for `Cc1ccc(NC(c2nnc(-c3ccccc3)o2)c2ccccc2F)c([N+](=O)[O-])c1` (stereo not drawn)?
Vaccinia mCherry: inactive; VACV Venus inh: inactive

Results for Cc1ccc(-c2nc3c4c(-c5ccccc5)c(-c5ccccc5)oc4ncn3n2)cc1 ?
Vaccinia mCherry: inactive; VACV Venus inh: inactive

What do the screens show for `CC(=O)C1=C(O)C(=O)N(Cc2cccnc2)C1c1ccccc1Cl` (stereo not drawn)?
Pf growth 48h: inactive; VACV Venus inh: inactive; Pf growth 96h: inactive; HCV inhibitor: inactive; NS1 inh: inactive

What do the screens show for `c1ccc2c(c1)ncn2CCCCOc1ccc2c(c1)CCC2`?
Pf growth 96h: 5.86µM; HCV inhibitor: inconclusive; NS1 inh: inactive

How did O=C(CCn1nc(-c2ccccc2)ccc1=O)N1CCN(c2ccccc2)CC1 do in these assays?
Vaccinia mCherry: inactive; Pf growth 48h: inconclusive; VACV Venus inh: inactive; Pf growth 96h: inconclusive; HCV inhibitor: inactive; NS1 inh: inactive

How did CSc1nc(Nc2ccc(C)cc2)c(C#N)c(-c2ccccc2)n1 do in these assays?
Vaccinia mCherry: inactive; VACV Venus inh: inactive

Results for CCn1c(SCC(=O)N2c3ccccc3Sc3ccccc32)nc2c1c(=O)n(C)c(=O)n2C ?
Pf growth 48h: inactive; Pf growth 96h: inactive; HCV inhibitor: inconclusive; NS1 inh: inactive

Results for CCOC(=O)C1=C(Nc2ccccc2)CC(C)(O)C(C(=O)OCC)C1c1ccc(Br)cc1 (stereo not drawn) ?
Vaccinia mCherry: inactive; Pf growth 48h: 15µM; VACV Venus inh: inactive; Pf growth 96h: inconclusive; HCV inhibitor: inconclusive; NS1 inh: inactive

What do the screens show for `CN(C[C@H](Cc1ccccc1)N(C[C@H](c1ccccc1)N(CCc1ccccc1)N=O)N=O)N=O`?
Vaccinia mCherry: inactive; Pf growth 48h: inconclusive; VACV Venus inh: inactive; Pf growth 96h: 13µM; HCV inhibitor: inactive; NS1 inh: inactive

Results for O=C(N/N=C/c1ccccn1)c1ccccc1 ?
Vaccinia mCherry: inconclusive; Pf growth 48h: inconclusive; VACV Venus inh: inactive; Pf growth 96h: inactive; HCV inhibitor: inactive; NS1 inh: inactive

Results for CCOC(=O)C1=CC[C@@H](c2ccc(OC)cc2)N(S(=O)(=O)c2ccc(C)cc2)[C@H]1CC ?
Vaccinia mCherry: inactive; VACV Venus inh: inactive

How did CCCOC(=O)C1=C(C)NC2=C(C(=O)CC(C)(C)C2)C1c1ccc(N(C)C)cc1 (stereo not drawn) do in these assays?
Pf growth 48h: inconclusive; VACV Venus inh: inactive; Pf growth 96h: inactive; HCV inhibitor: inactive; NS1 inh: inactive

How did O=S(=O)(c1cccc(C(F)(F)F)c1)N1Cc2ccccc2-n2nncc2C1 do in these assays?
Vaccinia mCherry: inconclusive; VACV Venus inh: inactive

Results for CN(C)CCCN(C(=O)c1ccco1)c1nc(-c2ccc(Cl)cc2)cs1 ?
Pf growth 48h: inactive; Pf growth 96h: inactive; HCV inhibitor: 11.2µM; NS1 inh: inactive

How did CC1(C)CC2(CC(c3cccs3)c3cc(Cl)c(O)cc3O2)NC(=S)N1 (stereo not drawn) do in these assays?
Vaccinia mCherry: inactive; Pf growth 48h: inconclusive; VACV Venus inh: inactive; Pf growth 96h: inconclusive; HCV inhibitor: inconclusive; NS1 inh: inactive

Results for COc1ccccc1N1CCN(C2CCN(S(=O)(=O)c3ccc(C)cc3)CC2)CC1 ?
Vaccinia mCherry: inactive; Pf growth 48h: inconclusive; VACV Venus inh: inconclusive; Pf growth 96h: 4.15µM; HCV inhibitor: inactive; NS1 inh: inactive
